This is a sample that favours compounds with a hit; in the whole collection about 7.8% have one here.
MARV entry inh: qHTS for inhibitors of binding or entry into cells for Marburg Virus; Marburg virus pseudotyped entry inhibition, cell reporter; Potency, µM (highest dose often 37.8 µM), actives largely listed as inhibitors; actives 1.8% (n = 300,000); calls by dose curve; tested in HEK293 cells
VACV mCherry inh: qHTS for Stage-Specific Inhibitors of Vaccinia Orthopoxvirus: mCherry Reporter Primary qHTS | Potency, µM (titrated, usually from 36.5 µM), usual class: inhibitors | AID 720579, 2013 | actives 0.63% (n = 310,000) | Vaccinia virus mCherry reporter infection, fluorescence; calls by dose curve; tested in A549 cells; further: nearly all actives have a fitted effect of over 35% in size
VACV Venus inh: qHTS for Stage-Specific Inhibitors of Vaccinia Orthopoxvirus: Venus Reporter Primary qHTS; Potency, µM (series often up to 36.5 µM), hits mostly inhibitors; Vaccinia virus Venus reporter expression, fluorescence; actives 0.46% (n = 330,000); calls by dose curve; tested in A549 cells; further: nearly all actives have a fitted effect of over 30% in size
HCV inh: qHTS Assay for Inhibitors of Hepatitis C Virus (HCV) | Huh7.5.1 HCVcc-Cre infection, luciferase reporter, 44 h | actives 3.4% (n = 340,000) | Potency, µM (highest dose often 41.8 µM), hits mostly inhibitors; active means well fitted inhibition curve with a large enough effect; inconclusive means small, poorly fitted or top-dose-only effect, or another doubt; inactive means no such curve, though single readings can be large or run the other way
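Cells seeded at 1,000/well and cultured 4 h, then compounds added followed by HCVcc-Cre virus (~0.5 moi). After 44 h further culture, luciferase substrate was added, plates held 15 min at room temperature, and luminescence read for 15 sec.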
LASV entry inh: qHTS for Inhibitors of binding or entry into cells for Lassa Virus. Lassa virus pseudotype entry inhibition, cell reporter. Potency, µM (top dose mostly 37.9 µM), most hits filed as inhibitors. actives 1.2% (n = 300,000). AID 540256, 2011; calls by dose curve; tested in HEK293 cells; further: nearly all actives have a fitted effect of over 50% in size
HCMV antiviral: qHTS Assay for inhibitors of the human cytomegalovirus (HCMV). actives 4.5% (n = 410,000). AID 1259415, 2018. activity change, negative = inhibition, % at 57.5 µM. HFF cells, HCMV-luciferase reporter, 72 h; active compounds read low; in the data active means activity change below about -60%; inconclusive means no clear call, values can overlap the other calls; inactive means above about -39%
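After 16 h attachment at 37C, HFF cells received test compound and HCMV-luciferase (1 PFU/cell); reporter luminescence read 72 h later, data normalized against buffer-only and known inhibitor Salinomycin.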
Large screens that a line does not name were inactive.

CCNc1ccc(C(=O)OCC)cc1NC(=O)c1cccc(S(=O)(=O)N(C)c2ccccc2)c1	MARV entry inh inconclusive, HCV inh 8.9µM, LASV entry inh inconclusive
CCn1c(=O)n(-c2ccc(C)c(F)c2)c(=O)c2sc3ccccc3c21	none (no result: HCV inh)
c1ccc(OCCN2CCNCC2)cc1	none
CN(c1ccccc1)S(=O)(=O)c1ccc(Cl)c(C(=O)Nc2ccccc2N2CCOCC2)c1	MARV entry inh inconclusive, HCV inh 11µM, LASV entry inh inconclusive
COc1ccccc1Cn1c(=S)[nH]c2cc(C(=O)NCC3CCCO3)ccc2c1=O (stereo not drawn)	MARV entry inh inconclusive, HCV inh inconclusive, LASV entry inh inconclusive
CN(c1ccc(F)cc1)S(=O)(=O)c1ccc(Cl)c(C(=O)NCC2(N3CCOCC3)CCCCC2)c1	MARV entry inh inconclusive, VACV mCherry inh inconclusive, HCV inh 11µM, LASV entry inh inconclusive
COc1ccccc1Cn1c(=S)[nH]c2cc(C(=O)NCCN(C)C)ccc2c1=O	MARV entry inh 10µM, HCV inh inconclusive
Cc1nn(CC(=O)N2CCCCCC2)c(=O)c2cc3occc3n12	HCMV antiviral -62
CCCN(CCC)C(=O)c1ccc2c(=O)n(Cc3ccco3)c(=S)[nH]c2c1	HCMV antiviral -90 (no result: VACV mCherry inh, VACV Venus inh)
Cc1cccc(C)c1OCc1nc2c3cnn(-c4cccc(F)c4)c3ncn2n1	none (no result: HCV inh)
CN(C)S(=O)(=O)c1cccc(C(=O)Nc2ccc(N3CCOCC3)cc2)c1	HCV inh inconclusive, HCMV antiviral -79
Cc1cc(C)n(CCc2nc(-c3ccco3)cs2)n1	HCMV antiviral -105 (no result: VACV mCherry inh, VACV Venus inh)
CC(NS(=O)(=O)c1ccc2c(c1)CCN2C(=O)CCCC(=O)O)c1ccccc1 (stereo not drawn)	none (no result: HCV inh)
CCN(CC)CCCn1c(C)cc2c(c1=O)[C@H](c1ccc(OC)c(OC)c1OC)C(C#N)=C(N)O2	none (no result: VACV mCherry inh, VACV Venus inh, HCV inh, LASV entry inh, HCMV antiviral)
COc1ccc(/C=C2/SC(=S)N(CCCC(=O)Nc3ccc(O)cc3)C2=O)cc1	HCV inh inconclusive, HCMV antiviral -100 (no result: MARV entry inh, VACV mCherry inh, VACV Venus inh, LASV entry inh)
COc1ccc(-n2c(=S)[nH]c3cc(C(=O)NCCCN4CCCC4=O)ccc3c2=O)cc1OC	HCMV antiviral -99
COc1ccc(Cl)cc1NC(=O)CSc1nc(=O)[nH]c2c1CCC2	none (no result: MARV entry inh, HCV inh)
COc1cc(C(O)c2nc(C(=O)NCCN3CCOCC3)cs2)cc(OC)c1OC (stereo not drawn)	none (no result: MARV entry inh, VACV mCherry inh, VACV Venus inh, HCV inh, LASV entry inh)
Cc1cc(C)n(CCc2nc(-c3ccc(-c4ccccc4)cc3)cs2)n1	HCV inh inconclusive, HCMV antiviral -65
COc1ccc(C(=O)N2N=C(c3ccccc3)CC2(O)C(F)(F)F)cc1 (stereo not drawn)	MARV entry inh 13µM, LASV entry inh inconclusive
Cc1ccc(OCC(=O)Nc2ccc3nc(SCC(=O)N4CCOCC4)sc3c2)cc1	LASV entry inh inconclusive (no result: HCV inh)
CCc1ccc(CN(C(=O)c2nc(SC)ncc2Cl)C2CCS(=O)(=O)C2)cc1 (stereo not drawn)	none (no result: HCV inh)
CC(=O)N1c2ccccc2C(=O)C1N1CCN(c2cccc(C)c2C)CC1 (stereo not drawn)	LASV entry inh inconclusive (no result: MARV entry inh, HCV inh)
COc1ccc(/C=C2\SC(=S)N(CCCC(=O)Nc3ccc(O)cc3)C2=O)cc1	VACV mCherry inh inconclusive, HCV inh inconclusive, HCMV antiviral active (no result: MARV entry inh, LASV entry inh)
CCN1CCN(C(=O)c2ccc3c(=O)n(Cc4ccccc4OC)c(=S)[nH]c3c2)CC1	HCV inh 11µM (no result: VACV mCherry inh, VACV Venus inh)
c1cnc(OCCN2CC2)cn1	none
Cc1cc(C)n(CCc2nc(-c3cccs3)cs2)n1	none (no result: VACV mCherry inh)
COc1ccc(NC2=Nc3ccccc3N3C2=Nc2c(c(C)nn2-c2ccc(C)cc2)C3c2cccnc2)cc1 (stereo not drawn)	HCV inh inconclusive, LASV entry inh inconclusive
COc1ccc(OC)c(-n2c(=S)[nH]c3cc(C(=O)NCCCN4CCCC4=O)ccc3c2=O)c1	none (no result: MARV entry inh, VACV mCherry inh, VACV Venus inh, HCV inh, LASV entry inh)
CN(c1ccc(F)cc1)S(=O)(=O)c1ccc(Cl)c(C(=O)NCC2CCCO2)c1 (stereo not drawn)	none
Cc1cccc(N2CCN(C(=O)C(C)n3nc(C)n4c(cc5occc54)c3=O)CC2)c1C (stereo not drawn)	MARV entry inh inconclusive, HCV inh 10µM
c1ccc(OCCN2CCN(C(c3ccccc3)c3ccccc3)CC2)cc1	HCV inh 11µM (no result: MARV entry inh, VACV mCherry inh, VACV Venus inh, LASV entry inh)
CN1CCN(C(=O)c2ccc3c(=O)n(Cc4ccco4)c(=S)[nH]c3c2)CC1	none (no result: VACV mCherry inh, VACV Venus inh)
N#C[C@H](c1ccccc1)C1CCN(S(=O)(=O)CCCCl)CC1	none (no result: MARV entry inh, VACV mCherry inh, VACV Venus inh, HCV inh, LASV entry inh)
Cc1ccc(N(C)S(=O)(=O)c2cccc(C(=O)Nc3ccc(N4CCOCC4)cc3)c2)cc1	HCV inh 6.3µM, HCMV antiviral inconclusive (no result: MARV entry inh, VACV mCherry inh, VACV Venus inh, LASV entry inh)
CN(c1ccccc1)S(=O)(=O)c1cccc(C(=O)Nc2ccc(N3CCOCC3)cc2)c1	MARV entry inh inconclusive, HCV inh 10µM
CCCCN1C=CC(=C2C(=O)c3ccccc3C2=O)C=C1	MARV entry inh inconclusive, LASV entry inh inconclusive, HCMV antiviral -88
CCOc1ccc(CCNC(=O)COC(=O)/C=C/c2ccc(OCC#N)c(OC)c2)cc1OCC	none
COc1ccc(/C=C2\SC(=S)N(CCC(=O)Nc3ccc(C(=O)O)cc3)C2=O)cc1	none (no result: MARV entry inh, VACV mCherry inh, VACV Venus inh, LASV entry inh)
CCCCCCCC#Cc1ccccc1C=NS(=O)c1ccc(C)cc1 (stereo not drawn)	none (no result: VACV mCherry inh, VACV Venus inh, HCV inh, LASV entry inh, HCMV antiviral)
O=C1COc2ccc(-c3cc(-c4ccccc4)c4c(n3)-c3cc(Cl)ccc3OC4)cc2N1	none (no result: HCV inh)
c1cc(OCCN2CC2)ccn1	MARV entry inh 7.1µM, HCV inh inconclusive, HCMV antiviral -100
O=C(CCCN1C(=O)/C(=C\c2ccco2)SC1=S)Nc1ccc2ccccc2c1	MARV entry inh inconclusive, VACV mCherry inh inconclusive, HCV inh inconclusive, LASV entry inh inconclusive, HCMV antiviral -81
COc1ccc(-c2csc(CCn3nc(C)cc3C)n2)cc1	MARV entry inh inconclusive, HCV inh inconclusive, LASV entry inh inconclusive
CCCN1CCN(c2ncnc3scc(C4COc5ccccc5O4)c23)CC1 (stereo not drawn)	MARV entry inh inconclusive, HCV inh inconclusive, LASV entry inh inconclusive
CC(C)(C)OC(=O)N[C@@H]1C=CC(=O)C1	none (no result: MARV entry inh, VACV mCherry inh, VACV Venus inh, HCV inh, LASV entry inh)
O=C(CCCN1C(=O)/C(=C/c2ccco2)SC1=S)Nc1ccccc1C(=O)O	none (no result: MARV entry inh, VACV mCherry inh, VACV Venus inh, LASV entry inh)
O=c1[nH]c2ccccc2n1CCCN1CCN(C(c2ccccc2)c2ccccc2)CC1	MARV entry inh 13µM, LASV entry inh 18µM (no result: VACV mCherry inh, VACV Venus inh, HCMV antiviral)
O=c1[nH]c2ccccc2n1CCCN1CCCCC1	MARV entry inh inconclusive
Cc1ccc2c(c1)CCC2=O	none (no result: MARV entry inh, HCV inh, LASV entry inh, HCMV antiviral)
C#CCCCO/N=C1/C[C@@H](O)[C@@H](O)[C@@H]2[C@@H]3C(=O)N(C[C@@H]4CCCO4)C(=O)[C@H]3CC[C@H]12	none (no result: VACV mCherry inh, VACV Venus inh, HCV inh, LASV entry inh, HCMV antiviral)
c1ccc2c(c1)OCC(c1csc3ncnc(N4CCCCC4)c13)O2 (stereo not drawn)	MARV entry inh inconclusive, HCMV antiviral -88

High-throughput results (PubChem BioAssay)
